# Data: PubChem BioAssay (NCATS)
# Inconclusive results are not listed. Entries that show only a call come without a potency. A number with no mark means an inactive call. Active and inactive are the calls of the source. Calls follow the shape of the dose curve; as a rule, active = well fitted curve in the direction sought with a large enough effect; inconclusive = small, poorly fitted or top-dose-only effect, or another doubt; inactive = no such curve, though single readings can be large; an effect the other way counts as inactive or inconclusive.
# Target: Aldehyde dehydrogenase, mitochondrial (Homo sapiens) (UniProt P05091)
# Assay: qHTS for Inhibitors of the Aldehyde Dehydrogenase Family (ALDH2) Primary screen (AID 2061308); also: nearly all actives have a fitted effect of over 55% in size
# Details: ALDH2 enzyme inhibition qHTS, 1536-well; series mostly up to 56 µM
row,Structure (SMILES),Potency
1,C=C1C(=O)OC2/C=C(\CO)CC/C=C(\C=O)CC(OC(=O)CC(C)C)C12 (centres undefined),inactive
2,C=C[C@@H]1[C@H](O[C@@H]2O[C@H](CO)[C@@H](O)[C@H](O)[C@H]2O)OC=C(C(=O)O)[C@H]1CCOC(=O)/C=C/c1ccc(O)c(O)c1,inactive
3,CC(=O)OCC1=CCC2C(C)(C)CCCC2(C)C12CCC(C)(CC(=O)O)O2 (centres undefined),inactive
4,CC(C)CC(=O)OC[C@H]1O[C@@](COC(=O)CC(C)C)(O[C@H]2O[C@H](CO)[C@@H](O)[C@H](O)[C@H]2O)[C@@H](OC(=O)CC(C)C)[C@@H]1OC(=O)CC(C)C,inactive
5,CC(=O)O[C@@H]1[C@@H](O)[C@H](O[C@@H]2[C@@H](O)[C@@H](O)[C@H](O[C@H]3[C@H](O[C@H]4[C@H](O[C@H]5CC[C@@]6(C)C(CC[C@]7(C)C6CC=C6[C@@H]8CC(C)(C)CC[C@]8(C(=O)O)CC[C@]67C)[C@]5(C)CO)O[C@H](CO)[C@@H](O)[C@@H]4O)OC[C@@H](O)[C@@H]3O)O[C@H]2C)OC[C@H]1O (some centres undefined),inactive
6,Cc1ncc([N+](=O)[O-])n1C[C@H](O)CN1CCOCC1,inactive
7,Cc1sc2c(c1C)C(c1ccc(Cl)cc1)=N[C@H](CC(=O)NCCCCNC(=O)COc1cccc3c1C(=O)N([C@H]1CCC(=O)NC1=O)C3=O)c1nnc(C)n1-2,inactive
8,C[C@@H]1O[C@@H](O[C@H]2[C@@H]3C=CO[C@@H](O[C@@H]4O[C@H](CO)[C@@H](O)[C@H](O)[C@H]4O)[C@@H]3[C@@]3(CO)O[C@@H]23)[C@H](O)[C@H](OC(=O)/C=C/c2ccc(O)cc2)[C@H]1OC(=O)/C=C/c1ccc(O)cc1,inactive
9,O=S(=O)(Nc1ccc(C(O)(C(F)(F)F)C(F)(F)F)cc1)c1cccs1,inactive
10,C/C1=C\CCC(C)CCO[C@@H]2O[C@H](CO[C@@H]3OC[C@H](O)[C@H](O)[C@H]3OC1=O)[C@@H](O)[C@H](O)[C@H]2O (some centres undefined),inactive
11,CC(=O)Nc1ccn(C2COC(COC(=O)c3ccccc3)O2)c(=O)n1 (centres undefined),inactive
12,CC1(C)[C@@H](O)CC[C@]2(C)[C@H]3CC=C4[C@@H]5C[C@](C)(C(=O)O)CC[C@]5(C)CC[C@@]4(C)[C@]3(C)CC[C@@H]12,inactive
13,C[C@@H]1O[C@@H](OC2C(O[C@H]3[C@H](O[C@H]4CC[C@@]5(C)C(CC[C@]6(C)C5CC=C5C7CC(C)(C)CC(O)[C@]7(C)CC[C@]56C)C4(C)C)O[C@H](C(=O)O)[C@@H](O)[C@@H]3O)OC(CO)C(O)C2O)[C@H](O)[C@H](O)[C@H]1O (some centres undefined),inactive
14,CCC[C@@H]1C[C@@H](C(=O)N[C@@H]([C@H]2O[C@H](SC)[C@H](OP(=O)(O)O)[C@@H](O)[C@H]2O)[C@H](C)Cl)N(C)C1,inactive
15,CC[C@@H](C)[C@H](N)C(=O)N1Cc2ccccc2C1,inactive
16,CC1(C)C2CC(OC3OC(COC4OCC(O)(CO)C4O)C(O)C(O)C3O)C1(C)CC2O (centres undefined),inactive
17,CC1(C)CCC[C@]2(C)C1CC=C(CO)[C@H]2CC/C(=C/CO)CO (some centres undefined),inactive
18,C/C=C(\C)C(=O)OC1C(C)C2(O)C3C=C(C)C(=O)C3CC(CO)=CC2C2C(C)(C)C12OC(C)=O (centres undefined),inactive
19,N#Cc1cc(-c2n[nH]c(-c3ccncc3)n2)ccn1,inactive

# Target: Retinaldehyde dehydrogenase 3 (Homo sapiens) (UniProt P47895)
# Assay: qHTS for Inhibitors of the Aldehyde Dehydrogenase Family (ALDH1A3) Primary screen (AID 2061315)
# Details: ALDH inhibition qHTS; series mostly up to 56 µM
Structure (SMILES),Potency,"activity change, negative = inhibition"
COc1cc2c(c(O)c1OC/C=C(\C)CC/C=C(/C)CCC=C(C)C)CN(C(CCC(=O)O)C(=O)O)C2=O (centres undefined),inactive,–
O=C(OCC1=CC(O)C2C=CO[C@@H](O[C@@H]3O[C@H](CO)[C@@H](O)[C@H](O)[C@H]3O)C12)c1ccccc1 (some centres undefined),inactive,–
CC(=O)NCCCCn1c2c(c3ccccc31)C(=O)NCC2,inactive,–
C[C@@H]1[C@H]2[C@H](O[C@@H]3O[C@H](CO)[C@@H](O)[C@H](O)[C@H]3O)OC=C(C(=O)O)[C@H]2C[C@@H]1OC(=O)/C=C/c1ccc(O)cc1,inactive,–
COc1ccc(CN2CCN(C(c3ccc(F)cc3)c3ccc(F)cc3)CC2)c(OC)c1OC,inactive,–
CC(=O)O[C@@H]1[C@H](O[C@@H]2O[C@H](CO)[C@@H](O)[C@H](O)[C@H]2O)[C@@H](O[C@@H]2O[C@@H](C)[C@H](O)[C@@H](O[C@@H]3O[C@H](CO)[C@@H](O)[C@H](O)[C@H]3O)[C@H]2O)[C@H](OC(=O)C23CCC4(C)C(=CCC5C6(C)CC(O)C(O[C@@H]7O[C@H](C(=O)O)[C@@H](O)[C@H](O)[C@H]7O)C(C)(C(=O)O)C6CCC54C)C2CC(C)(C)CC3O)O[C@@H]1C (some centres undefined),–,-5.68% [at 11.2 µM]
O=C(CC1C(=O)Nc2ccccc21)OC[C@H]1O[C@@H](OCCc2ccc(O)cc2)[C@H](O)[C@@H](O)[C@@H]1O (some centres undefined),inactive,–
C=C(C(=O)O)C1CC(O)C2(C)CCCC(=C)C2C1 (centres undefined),inactive,–
CC(C)=CCC[C@](C)(O[C@@H]1O[C@H](CO)[C@@H](O)[C@H](O)[C@H]1O)[C@H]1CC[C@]2(C)[C@@H]1[C@H](O)CC1[C@@]3(C)CC[C@H](O)C(C)(C)C3[C@@H](O[C@@H]3O[C@H](CO)[C@@H](O)[C@H](O)[C@H]3O[C@@H]3OC[C@@H](O)[C@H](O)[C@H]3O)C[C@]12C (some centres undefined),inactive,–
CC1CCC2C(C)(C)[C@H](O)CC[C@]2(C)C12Cc1c(O)cc3c(c1O2)CN(C(CCC(=O)O)C(=O)O)C3=O (some centres undefined),inactive,–
Cc1cc(NC(=O)c2cccc(NC(=O)/C=C/CN(C)C)c2)ccc1Nc1nccc(-c2cccnc2)n1,inactive,–
CC1NC(=O)C(Cc2c[nH]c3ccccc23)NC1=O (centres undefined),inactive,–
CCC(=O)O[C@]1(C(=O)CCl)[C@@H](C)C[C@H]2[C@@H]3C[C@H](F)C4=CC(=O)C=C[C@]4(C)[C@@]3(F)[C@@H](O)C[C@@]21C,inactive,–
O=C1CCC(=O)N(O)CCCCCNC(=O)CCC(=O)N(O)CCOCCNC(=O)CCC(=O)N(O)CCCCCN1,inactive,–
O=C(c1ccc2nccnc2c1)N1CCCCC1,inactive,–
CC1=C(c2ccc(NC(=O)c3c(F)cccc3F)cc2)CN(c2nccs2)CC1,inactive,–
CNc1nc(Nc2cn(C(C)(C)C#N)nc2C)ncc1C(F)(F)F,inactive,–
CC1(C)CC2C(O)C3=C(CC(C)(O)C2C1)C(=O)OC3 (centres undefined),inactive,–
C=CC1(C)CC=C2C(CCC3C(C)(C(=O)O)CCCC23C)C1 (centres undefined),inactive,–
O=S(=O)(NC1CCNCC1)c1cc(S(=O)(=O)c2ccccc2)ccc1C(F)(F)F,inactive,–

Structure (SMILES),Potency,"activity change, negative = inhibition"
CC(C)=CCC[C@](C)(O[C@@H]1O[C@H](CO)[C@@H](O)[C@H](O)[C@H]1O)[C@H]1CC[C@]2(C)[C@@H]1[C@H](O)CC1[C@@]3(C)CC[C@H](O)C(C)(C)C3[C@@H](O[C@@H]3O[C@H](CO)[C@@H](O)[C@H](O)[C@H]3O)C[C@]12C (some centres undefined),inactive,–
C=C1C(=O)OC2/C=C(\CO)CC/C=C(\C=O)CC(OC(=O)CC(C)C)C12 (centres undefined),inactive,–
C=C[C@@H]1[C@H](O[C@@H]2O[C@H](CO)[C@@H](O)[C@H](O)[C@H]2O)OC=C(C(=O)O)[C@H]1CCOC(=O)/C=C/c1ccc(O)c(O)c1,inactive,–
CC(=O)OCC1=CCC2C(C)(C)CCCC2(C)C12CCC(C)(CC(=O)O)O2 (centres undefined),inactive,–
CC(C)CC(=O)OC[C@H]1O[C@@](COC(=O)CC(C)C)(O[C@H]2O[C@H](CO)[C@@H](O)[C@H](O)[C@H]2O)[C@@H](OC(=O)CC(C)C)[C@@H]1OC(=O)CC(C)C,inactive,–
CC(=O)O[C@@H]1[C@@H](O)[C@H](O[C@@H]2[C@@H](O)[C@@H](O)[C@H](O[C@H]3[C@H](O[C@H]4[C@H](O[C@H]5CC[C@@]6(C)C(CC[C@]7(C)C6CC=C6[C@@H]8CC(C)(C)CC[C@]8(C(=O)O)CC[C@]67C)[C@]5(C)CO)O[C@H](CO)[C@@H](O)[C@@H]4O)OC[C@@H](O)[C@@H]3O)O[C@H]2C)OC[C@H]1O (some centres undefined),inactive,–
Cc1ncc([N+](=O)[O-])n1C[C@H](O)CN1CCOCC1,inactive,–
Cc1sc2c(c1C)C(c1ccc(Cl)cc1)=N[C@H](CC(=O)NCCCCNC(=O)COc1cccc3c1C(=O)N([C@H]1CCC(=O)NC1=O)C3=O)c1nnc(C)n1-2,inactive,–
C[C@@H]1O[C@@H](O[C@H]2[C@@H]3C=CO[C@@H](O[C@@H]4O[C@H](CO)[C@@H](O)[C@H](O)[C@H]4O)[C@@H]3[C@@]3(CO)O[C@@H]23)[C@H](O)[C@H](OC(=O)/C=C/c2ccc(O)cc2)[C@H]1OC(=O)/C=C/c1ccc(O)cc1,inactive,–
O=S(=O)(Nc1ccc(C(O)(C(F)(F)F)C(F)(F)F)cc1)c1cccs1,inactive,–
C/C1=C\CCC(C)CCO[C@@H]2O[C@H](CO[C@@H]3OC[C@H](O)[C@H](O)[C@H]3OC1=O)[C@@H](O)[C@H](O)[C@H]2O (some centres undefined),inactive,–
CC(=O)Nc1ccn(C2COC(COC(=O)c3ccccc3)O2)c(=O)n1 (centres undefined),inactive,–
CC1(C)[C@@H](O)CC[C@]2(C)[C@H]3CC=C4[C@@H]5C[C@](C)(C(=O)O)CC[C@]5(C)CC[C@@]4(C)[C@]3(C)CC[C@@H]12,inactive,–
C[C@@H]1O[C@@H](OC2C(O[C@H]3[C@H](O[C@H]4CC[C@@]5(C)C(CC[C@]6(C)C5CC=C5C7CC(C)(C)CC(O)[C@]7(C)CC[C@]56C)C4(C)C)O[C@H](C(=O)O)[C@@H](O)[C@@H]3O)OC(CO)C(O)C2O)[C@H](O)[C@H](O)[C@H]1O (some centres undefined),inactive,–
CCC[C@@H]1C[C@@H](C(=O)N[C@@H]([C@H]2O[C@H](SC)[C@H](OP(=O)(O)O)[C@@H](O)[C@H]2O)[C@H](C)Cl)N(C)C1,inactive,–
CC[C@@H](C)[C@H](N)C(=O)N1Cc2ccccc2C1,inactive,–
CC1(C)C2CC(OC3OC(COC4OCC(O)(CO)C4O)C(O)C(O)C3O)C1(C)CC2O (centres undefined),inactive,–
CC1(C)CCC[C@]2(C)C1CC=C(CO)[C@H]2CC/C(=C/CO)CO (some centres undefined),inactive,–
C/C=C(\C)C(=O)OC1C(C)C2(O)C3C=C(C)C(=O)C3CC(CO)=CC2C2C(C)(C)C12OC(C)=O (centres undefined),inactive,–
N#Cc1cc(-c2n[nH]c(-c3ccncc3)n2)ccn1,inactive,–
